Rows were chosen to be rich in hits. Some 2.4% of all compounds tested hit in one or more screens of this group.
D2 ag-1: activates the human D2 dopamine receptor; P14416; HEK293 T-REx D2 cells, calcium flux agonist mode; activation, % at 2 µM; 340,000 compounds, 0.53% hits;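 active = activation over 3 SD above normal in the single-dose calcium agonist read, cut at about 30% in these data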
Target sequence (P14416 whole entry, looked up): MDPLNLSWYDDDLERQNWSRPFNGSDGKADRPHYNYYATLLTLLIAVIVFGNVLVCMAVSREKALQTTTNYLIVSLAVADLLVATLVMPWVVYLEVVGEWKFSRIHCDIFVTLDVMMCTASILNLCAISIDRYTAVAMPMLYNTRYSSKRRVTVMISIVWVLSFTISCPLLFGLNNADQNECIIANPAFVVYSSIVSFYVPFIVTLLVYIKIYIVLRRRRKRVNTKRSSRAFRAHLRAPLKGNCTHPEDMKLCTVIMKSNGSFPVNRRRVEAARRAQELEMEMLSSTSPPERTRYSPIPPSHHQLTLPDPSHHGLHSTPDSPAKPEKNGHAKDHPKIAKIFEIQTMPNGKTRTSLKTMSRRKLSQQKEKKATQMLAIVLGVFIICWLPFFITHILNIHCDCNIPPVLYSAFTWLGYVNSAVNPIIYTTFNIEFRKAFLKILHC
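Calcium-flux readout, 1 cycle/sec over 180 s following compound pin transfer, in inducible HEK293 Trex D2 cells (force-coupled); dopamine controls included. Positive calcium responses during this window marked compounds as potential agonists.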
D2 ag-2: activates the human D2 dopamine receptor | 360,000 compounds, 0.084% hits | P14416 | activation, % (no concentration beside the values) | DiscoveRx PathHunter D2 beta-arrestin, luminescence, 90 min; 100% = 57 uM dopamine signal; in the data active = activation above about 40%; inconclusive = between about 15% and that limit
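Agonist mode: compounds alone added to overnight-plated D2 PathHunter cells for 90 min at 37 C, with 57 uM final dopamine (EC100) defining full response. Beta-arrestin recruitment detected by chemiluminescent reagent, read after 1 h at ambient temperature.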
D2 antag: antagonizes the human D2 dopamine receptor | 340,000 compounds, 2% hits | inhibition, % at 10 µM | P14416 | HEK293 TREx D2 cells, calcium flux, dopamine EC80; in the data active = inhibition above about 30%; inactive = below that, where a call was filed
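Tetracycline-induced HEK293 TREx cells expressing D2 receptor forced-coupled to calcium signalling, loaded with no-wash calcium dye. Compounds added and calcium flux read 180 s, then dopamine added at EC80 and read a further 180 s.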
D2 PAM-1: human D2 receptor positive allosteric modulation. P14416. DiscoveRx D2 beta-arrestin cells, luminescence, 90 min; 100% = 57 uM dopamine signal. potentiation, % (test concentration not listed). 360,000 compounds, 0.23% hits. AID 624464; in the data active = potentiation above about 50%; inconclusive = mostly about 30% to 49%
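D2 cells co-treated with compound plus 50 nM dopamine (EC20) for 90 min at 37 deg C to detect potentiation. Beta-arrestin recruitment was read as enzyme-fragment luminescence after 1 h at ambient temperature. Full response was set by 57 uM dopamine.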
D2 PAM-2: D2 dopamine receptor (human) potentiation. 340,000 compounds, 0.34% hits. HEK293 T-REx D2, calcium flux, EC20 dopamine potentiation. P14416. AID 485347. potentiation, % at 10 µM;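 active = potentiation over 3 SD above the plate norm, cut at about 30% in these data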
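Primary screen. Calcium kinetics in induced HEK293 T-REx D2 cells: compound pre-addition 180 s, EC20 dopamine, 180 s more.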
Hits are given with their value.

What do the screens show for `CCOC(=O)C1CCN(C(=S)NC2CCCC2)CC1`?
D2 ag-1: inactive; D2 ag-2: inactive; D2 antag: 34.1; D2 PAM-1: inactive; D2 PAM-2: inactive

Results for COc1ccccc1Nc1nn2c(=O)c3ccc(C(=O)NCc4cccnc4)cc3nc2s1 ?
D2 ag-1: inactive; D2 antag: inactive; D2 PAM-2: 30.1

Results for COc1ccc(N2CCC(CNC(=O)Nc3cccc(OC)c3)C2)cc1 (configuration not stated) ?
D2 ag-1: inactive; D2 ag-2: inactive; D2 antag: 56.7; D2 PAM-1: inactive; D2 PAM-2: inactive

Results for CC1(C)CC(=O)c2cc(OCC(=O)NCCCN3CCN(c4ccccc4F)CC3)ccc2O1 ?
D2 ag-1: 78; D2 ag-2: inconclusive; D2 antag: 82; D2 PAM-1: inactive; D2 PAM-2: inactive

How did Cc1ccc(N=Nc2c(=O)[nH]n3c(=O)cc(C)[nH]c23)cc1 do in these assays?
D2 ag-1: inactive; D2 ag-2: inactive; D2 antag: inactive; D2 PAM-1: inactive; D2 PAM-2: 37.7

What do the screens show for `O=C(O)c1csc(-n2nc(-c3ccccc3)cc2C(F)(F)F)n1`?
D2 ag-1: inactive; D2 ag-2: inactive; D2 antag: 48; D2 PAM-1: inactive; D2 PAM-2: inactive

Results for C=CCc1cccc(C=Nc2cc(Br)ccc2O)c1O ?
D2 ag-1: inactive; D2 ag-2: inconclusive; D2 antag: inactive; D2 PAM-1: 72.3; D2 PAM-2: inactive

Results for Cn1c2ccc(F)cc2c2ncn(CCN3CCOCC3)c(=O)c21 ?
D2 ag-1: inactive; D2 ag-2: inactive; D2 antag: inactive; D2 PAM-1: inactive; D2 PAM-2: inactive

What do the screens show for `Nn1c(SCC(=O)Nc2ccc3c(c2)OCO3)nnc1C1CCCCC1`?
D2 ag-1: inactive; D2 ag-2: inactive; D2 antag: 31.0; D2 PAM-1: inactive; D2 PAM-2: inactive

How did Cc1cc(C)c2c(n1)sc1c(=O)n(-c3cc(Cl)ccc3C)nnc12 do in these assays?
D2 ag-1: inactive; D2 PAM-2: inactive

Results for COc1ccccc1Nc1nn2c(=O)c3ccc(C(=O)NCc4ccc(F)cc4)cc3nc2s1 ?
D2 ag-1: inactive; D2 PAM-2: inactive

What do the screens show for `OC(CNCC1CCCO1)COc1ccc(OCC(O)CNCC2CCCO2)cc1` (configuration not stated)?
D2 ag-1: inactive; D2 ag-2: inactive; D2 antag: inactive; D2 PAM-1: inactive; D2 PAM-2: 43.3

How did COc1ccc(NC(=O)COC(=O)CC2CCCC2)cc1Cl do in these assays?
D2 ag-1: inactive; D2 ag-2: inactive; D2 antag: inactive; D2 PAM-1: inactive; D2 PAM-2: inactive

How did CCCCC(=O)N1CCN(c2ccc(OC)cc2[N+](=O)[O-])CC1 do in these assays?
D2 ag-1: inactive; D2 ag-2: inactive; D2 antag: 30; D2 PAM-1: inactive; D2 PAM-2: inactive

How did COc1ccc(C(=O)/C=C/Nc2ccc(S(=O)(=O)Nc3cc(OC)nc(OC)n3)cc2)c(OC)c1 do in these assays?
D2 ag-1: inactive; D2 ag-2: inactive; D2 antag: 31.0; D2 PAM-1: inactive; D2 PAM-2: inactive

Results for COc1cc(CNc2ncc(-c3ccc(Br)cc3)n2C)cc(OC)c1OC ?
D2 ag-1: inactive; D2 ag-2: inactive; D2 antag: inactive; D2 PAM-1: inactive; D2 PAM-2: inactive

Results for CCOc1ncccc1C(=O)Nc1nnc(C)s1 ?
D2 ag-1: inactive; D2 ag-2: inactive; D2 antag: inactive; D2 PAM-1: inactive; D2 PAM-2: inactive

Results for CCC(=O)OCc1cnc(C)c2oc(=O)c(C(=O)Nc3ccccc3C(F)(F)F)cc12 ?
D2 ag-1: inactive; D2 PAM-2: inactive

Results for Cc1cccc(-c2nc3c4c(-c5ccccc5)c(-c5ccccc5)oc4ncn3n2)c1 ?
D2 ag-1: inactive; D2 PAM-2: inactive

How did COc1ccc(C(O)c2nc(-c3ccc(F)c(Cl)c3)cs2)cc1 (configuration not stated) do in these assays?
D2 ag-2: inactive; D2 PAM-1: inactive

Results for Fc1ccc(CN2CCCCCC2)c(F)c1 ?
D2 ag-1: inactive; D2 ag-2: inactive; D2 antag: inactive; D2 PAM-1: inactive; D2 PAM-2: inactive

How did O=C1CN(C(=O)COc2ncnc3ccccc23)c2ccccc2N1 do in these assays?
D2 ag-1: inactive; D2 ag-2: inactive; D2 antag: inactive; D2 PAM-1: inactive; D2 PAM-2: inactive

How did O=C(Cc1csc(Nc2nc(=S)[nH]c3ccccc23)n1)NCc1ccc(Cl)cc1 do in these assays?
D2 ag-1: inactive; D2 ag-2: inactive; D2 antag: inactive; D2 PAM-1: inactive; D2 PAM-2: inactive

How did COc1cc(CNCCCN2CCOCC2)cc(Br)c1OCC(=O)N1CCCCC1 do in these assays?
D2 ag-1: inactive; D2 ag-2: inactive; D2 antag: 32; D2 PAM-1: inactive; D2 PAM-2: inactive

Results for C[N+]1(CC(=O)Nc2ccc(F)cc2)CCN(C(=O)c2ccco2)CC1 ?
D2 ag-1: inactive; D2 ag-2: inactive; D2 antag: inactive; D2 PAM-1: inactive; D2 PAM-2: 43.4

How did CC(C)C[C@H]1CN=C(Nc2ccccc2)N1CCc1ccc(F)cc1 do in these assays?
D2 ag-1: 59.4; D2 ag-2: inactive; D2 antag: 73.5; D2 PAM-1: inactive; D2 PAM-2: inactive

What do the screens show for `CC(C)Cn1c(N)c(C(=O)COC(=O)c2c(F)cccc2F)c(=O)n(C)c1=O`?
D2 ag-1: inactive; D2 ag-2: inactive; D2 antag: 45.2; D2 PAM-1: inactive; D2 PAM-2: inactive

What do the screens show for `CCN(CC)CCOc1nnc(-c2ccc(C)cc2)c2ccccc12`?
D2 ag-1: inactive; D2 ag-2: inactive; D2 antag: 36; D2 PAM-1: inactive; D2 PAM-2: inactive

What do the screens show for `CN(C)c1ccc(S(=O)(=O)NCC(=O)NCCOc2ccccc2F)cc1[N+](=O)[O-]`?
D2 ag-1: inactive; D2 ag-2: inactive; D2 antag: inactive; D2 PAM-1: inactive; D2 PAM-2: inactive

How did COc1cc(-c2csc(C)n2)ccc1O do in these assays?
D2 ag-1: inactive; D2 ag-2: inactive; D2 antag: inactive; D2 PAM-1: inactive; D2 PAM-2: inactive

How did CC1CC(C)CN(C(=O)/C=C/c2ccc(S(=O)(=O)N3CCOCC3)cc2)C1 (configuration not stated) do in these assays?
D2 ag-1: inactive; D2 ag-2: inactive; D2 antag: 30.4; D2 PAM-1: inactive; D2 PAM-2: inactive

Source: PubChem
